# Laboratory results published in PubChem BioAssay (EPA / NIEHS).
# Activity calls are given as the source filed them. Rule for the calls: active = hit-call score of the fitted dose curve at least 0.9, where 1 is the maximum; inconclusive = response in the unintended direction; inactive = score below 0.9.
# Assay: LTEA_HepaRG_LDH_cytotoxicity: Cytotoxicity Assessment in the Life Technologies and Expression Analysis (LTEA) Assay (AID 2283563)
# Description: LTEA_HepaRG is a cell based, multiplexed-readout assay that uses HepaRG, a human liver cell line, with measurements taken at 48 hours after chemical dosing on a 96-well plate.LTEA_HepaRG_LDH_cytotoxicity is one of 102 assay component(s) measured in the LTEA HepaRG cell culture assay. It is a marker of cell viability / cytotoxicity.Data from the assay component LTEA_HepaRG_LDH_cytotoxicity was analyzed into 1 endpoint. This assay endpoint, LTEA_HepaRG_LDH_cytotoxicity, was analyzed in the positive fitting direction relative to DMSO as the negative control and baseline of activity. Using a type of inducible reporter, measures of mRNA induction for loss-of-signal activity can be used to understand cell death. To generalize the intended target to other relatable targets, this assay endpoint is annotated to the cell cycle intended target family, where the subfamily is proliferation.
# A total of 1060 chemcials from the ToxCast library were tested in eight-point concentration-response experiments. Cell culture and cytotoxicity assays were conducted at Thermo Fisher Scientific's Custom Services facility (Madison, WI). A single lot of human HepaRG cells (Thermo Fisher Scientific, Frederick, MD) was used for the cell culture experiments. 96-well format collagen type I coated plates of human HepaRG cells were prepared using established methods. Briefly, cryopreserved HepaRG cells were thawed, plated at a density of approximately 100,000 cells/well in HepaRG Thaw, Plate, and General Purpose media (HPRG770, Thermo Fisher Scientific), and incubated for 48 hours. 0.5% DMSO was selected as vehicle control to balance the requisite need of DMSO in HepaRG cultures to maintain differentiation (for example, baseline metabolism, proportions of hepatocytes vs. cholangiocytes), while enabling further hepatic receptor pathway activation (for example, PXR and CAR) in response to chemical exposure. 48 hours after plating, the culture medium was replaced with HepaRG Serum-Free Incudtion Media. Cells were exposed to each test chemical in duplicate and maintained in CO2 incubators for another 48 hours. Chemical plates were thawed to room temperature and 200x concentrations of treatment groups were prepared. 8-point conentration-reponse curves were made with the highest exposure at 100 uM, followed by half-log dilutions, all in 0.5% DMSO. Each test plate contained variouse controls, induction positive controls (1mM phenobarbital), cytotoxicity positive controls ([…] aflatoxin B1), vehicle controls (0.5% DMSO), and total lysis controls (0.5% DMSO). Cell morphology images were taken using an Essen IncuCyte FLR automated microscope, with six 96-well plates imaged in about 24 minutes. Images were captured and exported and JPEG files. Spent culture media was transfered to black-well plates for the LDH assay, and remaining media was sorted at -80 C for later use. Cells were treated with RLT buffer and frozen until shipped for gene expression analysis. Total RNA was isolated from the cell suspension in 75 uL of Buffer RLT (Qiagen, Germantown, MD 20874) by Quintiles/Expression Analysis (Durham, NC) using a custom isolation procedure. Total RNA from each plate well was transferred to a preamplification plate. Fluidigm's 96.96 Dynamic ArrayTM (Fluidigm, Amsterdam, the Netherlands) technology was used for gene expression analyses by quantitative reverse transcription polymerase chain reaction (qRT-PCR, performed by Quintiles/Expression Analysis, Durham, NC)89. Standard TaqManTM Assays (Applied Biosystems/ThermoFisher Scientific, Foster City, CA) were used to assess the expression of 93 genes selected based on their selectivity and sensitivity to important hepatic receptors known to be modulated by environmental chemicals; importance in human hepatocyte functionality; and hepatotoxicity. […]
SMILES,outcome,AC50
OCC1CO1 (stereo not given),inactive,
Cc1cccc(N)c1,inactive,
CCNc1nc(Cl)nc(NC(C)(C)C)n1,inactive,
Nc1ccc2ccccc2c1,inactive,
CCCCN(CCCC)SN(C)C(=O)Oc1cccc2c1OC(C)(C)C2,inactive,
O=C(O)C1C(C(=O)O)C2(Cl)C(Cl)=C(Cl)C1(Cl)C2(Cl)Cl (stereo not given),inactive,
CC(C)(C)OOC(C)(C)C,inactive,
O=[N+]([O-])c1ccccc1,inactive,
c1cc2c3c(cccc3c1)CC2,inactive,
Nc1ccc(Cl)cc1,inactive,
CCOC(=O)c1ccccc1C(=O)OCC,inactive,
CCOc1ccc(C(C)(C)COCc2cccc(Oc3ccccc3)c2)cc1,inactive,
CCC(C)(C)c1ccc(O)cc1,inactive,
O=[N+]([O-])c1ccc(Cl)c(Cl)c1,inactive,
O=P(Oc1ccccc1)(Oc1ccccc1)Oc1ccccc1,,72.7 µM (active)
CSC(C)(C)C=NO,inactive,
CCOP(=S)(Oc1ccc([N+](=O)[O-])cc1)c1ccccc1 (stereo not given),inactive,
CC(Cc1ccc(OCC(=O)O)cc1)NCC(O)c1csc(C(F)(F)F)n1 (stereo not given),inactive,
Cc1ccc(N)cc1N,inactive,
c1ccc2c(c1)Nc1ccccc1S2,inactive,

SMILES,outcome,AC50
Cc1ccc([N+](=O)[O-])cc1C,inactive,
CCOS(=O)(=O)OCC,inactive,
COCCOCCO,inactive,
CC(Cl)(Cl)C(=O)O,inactive,
ClC1=C(Cl)C2(Cl)C3C(Cl)C(Cl)CC3C1(Cl)C2(Cl)Cl (stereo not given),inactive,
CCC1(c2ccccc2)C(=O)N=C(O)NC1=O (stereo not given),inactive,
CCCN(CCC)c1c([N+](=O)[O-])cc(C(C)C)cc1[N+](=O)[O-],inactive,
CCCCCCCc1ccc(O)cc1,inactive,
Nc1cc2c3c(c1)C(c1ccccc1)=N[C@@H](NC(=O)c1cccnc1)C(=O)N3CC2,inactive,
O=P1(N(CCCl)CCCl)NCCCO1 (stereo not given),inactive,
ClC(Cl)c1ccccc1,inactive,
[N-]=[N+]=[N-],inactive,
CCCCN(CCCC)N=O,inactive,
CCOP(=S)(OCC)SCSCC,inactive,
CN(C)C(=O)Cl,inactive,
CCCCc1ccccc1,inactive,
CCN(CC)c1ccccc1,inactive,
ClC(Cl)(Cl)c1ccccc1,inactive,
c1nc[nH]n1,inactive,
O=C(O)C(Cl)Cl,inactive,
